Experimental findings from PubChem BioAssay (NCATS) are described below.

Values joined by “and” are separate entries in the source; they are usually repeats but may differ in a detail not shown here. Identical values can stand only once. Results filed as inconclusive are left out. Some compounds were tested as several samples or in several runs, with calls that do not always agree. Unmarked numbers belong to inactive results. Active and inactive are the calls of the source. Calls come from the whole dose curve; as a rule, active = well fitted inhibition curve with a large enough effect; inconclusive = small, poorly fitted or top-dose-only effect; inactive = flat fitted curve, though single readings scatter. *1 amine or outer side, *2 acyl side, *3 side chain or, on linkers, in order; H or OH if unused. Where a SMILES comes first, the peptide text is derived from it. Bridges are numbered along the chain shown (N, C = ends). [ ]: non-standard residue; d: D form. The star is where a group is joined. X5 = NC1=N[C@@H]([C@H](N[*:1])C(=O)[*:2])C[C@H](O)N1; ΔAla(Z-3-ureido) = NC(=O)N/C=C(\N)C(=O)O; pGlu = O=C1CC[C@@H](C(=O)O)N1; β3hOrn = NCCC[C@H](N)CC(=O)*; Dap = NC[C@H](N)C(=O)O

Experiment [1] can be described thus: Drug repurposing screens with cells derived from glioblastoma tumor samples (AID 1345199). Note: nearly all actives have a fitted effect of over 40% in size. Conditions: GBM patient neurospheres viability, ATP luminescence, 48 h. The gist of the method:
(§1)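 Primary testing used CD133+ neurospheres from four GBM patients, seven concentrations, 48 h exposure and ATP-based viability; confirmation added three slower-growing patient lines.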

Another experiment has as its system astro (control astrocytes). Described as above. The settings on record: viability, ATP luminescence, 48 h; series mostly up to 45.9 µM. In short, it runs like this: as §1
[2] abbreviates: at 45.9 µM (top of the series), tumour line B.
[3] abbreviates: at 45.9 µM (top of the series), tumour line D.
Setting [4] is: at 46 µM (top of the series), tumour line A.
Where [5] appears, read: at 46.1 µM (top of the series), tumour line C.
[6] abbreviates: at 20 µM (top of the series), tumour line C.
[7] abbreviates: at 21.2 µM (top of the series), tumour line B.
[8] abbreviates: at 21.2 µM (top of the series), tumour line D.
Setting [9] is: at 21.3 µM (top of the series), tumour line A.
% is set by controls: 0 for no effect and ±100 for the full control effect; potency is the fitted concentration of half-maximal effect.

As to `CC[C@H](C)[C@H](NC(=O)[C@H](Cc1ccccc1)NC(=O)[C@H](C)NC(=O)[C@H](CC(=O)O)NC(=O)[C@H](CCCCN)NC(=O)[C@H](CO)NC(=O)[C@@H]1CCCN1C(=O)[C@@H]1CCC(=O)N1)C(=O)NCC(=O)N[C@@H](CC(C)C)C(=O)N[C@@H](CCSC)C(N)=O` ([pGlu]PSKDAFIGLM-NH2), the activity, negative = cell killing is -11.4% in experiment [1] (setting [2]), 13.8% in experiment [1] (setting [3]), -9.58% in experiment [1] (setting [4]) and -14.3% in experiment [1] (setting [5]).

For `O=C(O)c1cc(N=Nc2ccc(O)c(C(=O)O)c2)ccc1O`, the activity, negative = cell killing is -10.7% in experiment [1] (setting [2]), -13.9% in experiment [1] (setting [3]), -13.2% in experiment [1] (setting [4]) and -29.5% in experiment [1] (setting [5]). For the same compound, the Potency entry in the experiment with astro is “inactive”.

`CC(C)[C@H](N)C(=O)OCC(CO)OCn1cnc2c(=O)[nH]c(N)nc21` (some centres undefined): the activity, negative = cell killing in experiment [1] (setting [2]) was -16.2%; in experiment [1] (setting [3]), -11.6%; in experiment [1] (setting [4]), -27%; in experiment [1] (setting [5]) it was -25.2%.

`Nc1nc(=O)n([C@@H]2CS[C@H](CO)O2)cc1F`: the activity, negative = cell killing in experiment [1] (setting [2]) was -1.96%; in experiment [1] (setting [3]), -4.58%; in experiment [1] (setting [4]) it was -12.2%; in experiment [1] (setting [5]), 2.71%.

On to `CC1C(=O)CC2C3(C)CCC2(C(C)C(=O)O)C(=O)C13` (centres undefined), for which the activity, negative = cell killing is -19.4% in experiment [1] (setting [2]), 8.38% in experiment [1] (setting [3]), -22.7% in experiment [1] (setting [4]) and -6.43% in experiment [1] (setting [5]). Further, the Potency entry in the experiment on astro was “inactive”.

Regarding `Cc1c(O)c(=O)ccn1C`, the activity, negative = cell killing is -9.32% in experiment [1] (setting [2]), -8.06% in experiment [1] (setting [3]), -29.8% in experiment [1] (setting [4]) and -25.3% in experiment [1] (setting [5]). The Potency result in the experiment on astro was “inactive”.

As for `OC/C=C/c1ccccc1`, the activity, negative = cell killing was -6.23% in experiment [1] (setting [2]), -1.36% in experiment [1] (setting [3]), -12.3% in experiment [1] (setting [4]) and 8.18% in experiment [1] (setting [5]).

Turning to `N[C@H](CC(=O)O)C(=O)O`, the activity, negative = cell killing in experiment [1] (setting [2]) is 13.2%; in experiment [1] (setting [3]), 11.3%; in experiment [1] (setting [4]) it was 11.8%; in experiment [1] (setting [5]), -1.3%.

With `CN1C(=O)OC(C)(C)C1=O`, the activity, negative = cell killing is -9% in experiment [1] (setting [6]), 0.292% in experiment [1] (setting [7]), -3.8% in experiment [1] (setting [8]) and -18.7% in experiment [1] (setting [9]).

Turning to `Nc1ncnc2c1ncn2CCOCP(=O)(O)O`, the activity, negative = cell killing in experiment [1] (setting [2]) is 2.17%; in experiment [1] (setting [3]), -1.17%; in experiment [1] (setting [5]), -21.5%.

`COc1ccc2c(=O)c(C)c(-c3ccccc3)oc2c1CN(C)C`: the activity, negative = cell killing in experiment [1] (setting [2]) was -11.5%; in experiment [1] (setting [3]), -20.7%; in experiment [1] (setting [5]), -17.7%. Also, the Potency in experiment [1] (tumour line A) is 20 µM (active).

`CCCC(CCC)C(=O)OC1C[C@H]2CC[C@@H](C1)[N+]2(C)C` (some centres undefined): the activity, negative = cell killing is -8.76% and -2.82% in experiment [1] (setting [2]); -23.5% and -24.1% in experiment [1] (setting [3]); -20.2% in experiment [1] (setting [5]). Besides, in experiment [1] (tumour line A), the Potency was 17.8 µM (active).

For `COC(=O)[C@@H](N)CS`, the activity, negative = cell killing is 4.89% in experiment [1] (setting [2]), -8.33% in experiment [1] (setting [3]), -26.1% in experiment [1] (setting [4]) and 4.09% in experiment [1] (setting [5]). In addition, the Potency result in the experiment on astro is “inactive”.

With `O=C(CO)[C@@H](O)[C@H](O)[C@@H](O)C(=O)O`, the activity, negative = cell killing in experiment [1] (setting [2]) is -4.69%; in experiment [1] (setting [3]), -4.84%; in experiment [1] (setting [4]) it was -22.3%; in experiment [1] (setting [5]), -9.16%.

`O=P(O)(O)OC[C@H](O)CO`: the activity, negative = cell killing was -8.89% in experiment [1] (setting [2]), -11.2% in experiment [1] (setting [3]), -27.1% in experiment [1] (setting [4]) and 21.9% in experiment [1] (setting [5]). Besides, the Potency entry with astro is “inactive”.

Consider `C=CC1=C(C(=O)O)N2C(=O)[C@@H](NC(=O)/C(=N\O)c3csc(N)n3)[C@H]2SC1` (stereo in doubt), for which the activity, negative = cell killing in experiment [1] (setting [2]) is 5.66% and -6.14%; in experiment [1] (setting [3]), -12.1% and -17.4%; in experiment [1] (setting [4]), -18.5%; in experiment [1] (setting [5]), 20.4% and -9.47%. Besides, in the experiment with astro, the Potency entry was “inactive”.

Regarding `NC(=O)[C@@H]1CCCN1C(=O)[C@H](Cc1cnc[nH]1)NC(=O)[C@@H]1CCC(=O)N1`, the activity, negative = cell killing is -8.63% in experiment [1] (setting [2]), 6.97% in experiment [1] (setting [3]), -26.1% in experiment [1] (setting [4]) and 5.62% in experiment [1] (setting [5]). Moreover, the Potency result with astro was “inactive”.

Turning to `CC(CNC(=O)c1cccnc1)NC(=O)c1cccnc1` (centres undefined), the activity, negative = cell killing in experiment [1] (setting [2]) was -10.6%; in experiment [1] (setting [3]) it was -9.97%; in experiment [1] (setting [4]) it was -56.9%; in experiment [1] (setting [5]) it was -14.1%. In addition, the Potency entry in the experiment on astro is “inactive”.

For `NCCC[C@H](N)CC(=O)N[C@H]1CNC(=O)[C@H]([C@H]2C[C@H](O)NC(N)=N2)NC(=O)/C(=C/NC(N)=O)NC(=O)[C@H](CO)NC(=O)[C@H](CO)NC1=O` (β3hOrn-[Dap]SS[ΔAla(Z-3-ureido)][X5]; lactam 1-C), the activity, negative = cell killing in experiment [1] (setting [2]) is -0.927%; in experiment [1] (setting [3]), -12.2%; in experiment [1] (setting [4]) it was -14.8%; in experiment [1] (setting [5]) it was -14%. In the experiment with astro, the Potency result is “inactive”.

Take `CN[C@@H]1[C@@H](O[C@H]2O[C@H](CO)[C@@H](N)[C@H](O)[C@H]2O)O[C@H]2C[C@@H](N)[C@@H](O[C@H]3[C@H](O)[C@@H](O)[C@H](N)C[C@@H]3N)O[C@@H]2[C@@H]1O`: the activity, negative = cell killing is -7.39% in experiment [1] (setting [6]), 0.663% in experiment [1] (setting [7]), 2.67% in experiment [1] (setting [8]) and -16.4% in experiment [1] (setting [9]). Further, the Potency entry in the experiment on astro was “inactive”.

`c1ccc(-n2cnnn2)cc1`: the activity, negative = cell killing in experiment [1] (setting [2]) is -15%; in experiment [1] (setting [3]) it was 5.06%; in experiment [1] (setting [4]) it was -23.5%; in experiment [1] (setting [5]) it was -0.778%. The Potency entry with astro was “inactive”.

As to `CN1C(=O)C[C@@H](C(=O)N[C@@H](Cc2cnc[nH]2)C(=O)N2CCC[C@H]2C(N)=O)NC1=O`, the activity, negative = cell killing in experiment [1] (setting [2]) was -7.31%; in experiment [1] (setting [3]), -5.42%; in experiment [1] (setting [4]), -26.4%; in experiment [1] (setting [5]), -16.9%. Besides, in the experiment with astro, the Potency result was “inactive”.

Take `CC(C)c1nc(N(C)S(C)(=O)=O)nc(-c2ccc(F)cc2)c1/C=C/C(O)CC(O)CC(=O)O` (centres undefined): the activity, negative = cell killing in experiment [1] (setting [2]) was -27.3%; in experiment [1] (setting [5]), -19%. Moreover, the Potency is 3.55 µM (active) in experiment [1] (tumour line A), 17.8 µM (active) in experiment [1] (tumour line D) and 10 µM (active) in the experiment on astro.
